# Most compounds without a hit are left out; they make up all but 2.8% or so of the library.
# PME-1 primary: blocks human protein phosphatase methylesterase 1; Q9Y570; recombinant PME-1, FP-Rh probe fluorescence polarization; inhibition, % at 5.9 µM; hit rate 0.53% among 320,000; AID 2130;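 active = inhibition above the campaign mean of all compounds plus 3 SD, cut at about 26% in these data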;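 also: competitive labeling of PME-1 active site by serine hydrolase directed probe; 0% = PME-1 with DMSO and 100% = wells lacking PME-1 enzyme; inhibitors block probe labeling so polarization falls and inhibition rises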
# PAFAH1B3 inh: inhibitors of human PAFAH1B3; Q15102; AID 492972; hit rate 0.28% among 340,000; inhibition, % at 3.39 µM; recombinant PAFAH1B3, FP-rhodamine probe, fluorescence polarization;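 active = inhibition above the screen-wide average of all tested compounds plus 3 SD, cut at about 25% in these data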;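 also: 0% = enzyme with DMSO only and 100% = wells lacking PAFAH1B3 protein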
# PAFAH1B2 FP inh: PAFAH1B2 (human) inhibition. P68402. recombinant PAFAH1B2, FP-rhodamine activity probe, fluorescence polarization. inhibition, % at 3.39 µM. hit rate 1.2% among 340,000. AID 492953;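 active = inhibition above the mean of all tested compounds plus 3 SD, cut at about 24% in these data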;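 also: 0% = enzyme with DMSO and 100% = wells lacking PAFAH1B2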
# Target sequence (P68402 whole entry, looked up): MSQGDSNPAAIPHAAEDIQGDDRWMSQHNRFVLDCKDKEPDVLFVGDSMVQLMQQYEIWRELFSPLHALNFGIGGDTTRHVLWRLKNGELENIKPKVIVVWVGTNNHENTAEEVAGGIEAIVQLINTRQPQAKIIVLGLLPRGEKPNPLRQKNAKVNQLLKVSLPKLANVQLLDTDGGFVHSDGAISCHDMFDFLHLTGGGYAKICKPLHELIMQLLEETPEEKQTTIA
# PAFAH2 inh: inhibitors of human PAFAH2 | Q99487 | recombinant PAFAH2, FP-rhodamine activity probe, fluorescence polarization | inhibition, % at 3.39 µM | hit rate 0.99% among 340,000;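 active = inhibition above the mean over all tested compounds plus 3 SD, cut at about 30% in these data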;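 also: inhibitors block probe labeling of enzyme so polarization drops; 0% = enzyme with DMSO and 100% = wells lacking PAFAH2 protein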
# Fam108B inh: counter-screen for RBBP9 inhibitors: inhibitors of mouse Fam108B. recombinant Fam108B, FP-Rh probe fluorescence polarization. inhibition, % at 9.51 µM. hit rate 0.33% among 300,000. AID 1947;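 active = inhibition above the screen mean inhibition plus 3 SD, computed separately per campaign, cut at about 18% in these data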;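 also: inhibitors lower polarization as less probe binds the enzyme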
# pPAFAH FP inh: inhibitors of human plasma PAF acetylhydrolase (pPAFAH); recombinant pPAFAH, FP-rhodamine probe fluorescence polarization; hit rate 1.5% among 330,000; inhibition, % at 3.39 µM;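 active = inhibition above the mean inhibition across the screen plus 3 SD, cut at about 25% in these data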;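 also: inhibitors block binding of the rhodamine activity-based probe so polarization drops; 0% = enzyme with DMSO and 100% = wells lacking pPAFAH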
# Starred values were filed as active, the others as inactive; . = not tested or not shown.
SMILES,PME-1 primary,PAFAH1B3 inh,PAFAH1B2 FP inh,PAFAH2 inh,Fam108B inh,pPAFAH FP inh
COc1ccc(-c2cc(-c3c(O)c(OC)c4occc4c3OC)[nH]n2)cc1,33*,7,4,1,11,18
COc1ccc(NC(=O)COC(=O)c2ccc(-n3nc(C)cc3C)cc2)cc1OC,-1,13,2,7,.,27*
O=C(NCc1ccncc1)Nc1ccc(F)cc1,1,7,1,-4,-3,3
Cc1cc(C)c(C(=O)CN2C(=O)C(=O)N(C3CCCC3)C2=O)cc1C,-6,-1,10,-2,.,-5
CC(Sc1ccc(Cl)cc1)C(=O)NCc1ccc2c(c1)OCO2 (centres undefined),1,6,24*,-15,1,1
Cc1ccccc1NC(=O)COC(=O)Cc1ccsc1,1,2,5,9,4,27*
COc1ccc2cc(CNCCOCCOCCNCc3ccc4cc(OC)ccc4c3)ccc2c1,.,8,1,0,.,.
CC(C)(C)[C@@H]1C=C(C(=O)O)[C@H](c2ccc(Cl)cc2)N1S(=O)(=O)c1ccccc1,.,10,27*,-1,.,5
CCOC(=O)[C@@H]1[C@H]2COc3ccccc3[C@@H]2N2C(=O)N(c3cccc(Cl)c3)C(=O)[C@]12C,4,5,0,-3,-2,-1
COc1ccc(CNCC(O)COc2ccc(C(C)(C)c3ccccc3)cc2)cc1 (centres undefined),-4,-3,12,2,1,26*
O=C(Nc1ccccc1Oc1ccccc1)c1ccccc1F,-2,3,0,2,-5,28*
O=C(O)c1cccc(Cn2c(Cl)c(/C=N/NC(=O)c3cc4ccccc4cc3O)sc2=O)c1,-3,17,20,29,17,33*
Cc1nc2ccc(S(=O)(=O)Nc3ccccc3C)cc2s1,3,-8,2,0,1,33*
Cc1ccc(S(=O)(=O)NCCC(=O)NC2CCCCCC2)cc1,.,-5,0,4,.,.
COc1ccccc1-c1cc(C(=O)N/N=C/c2ccoc2)c2ccccc2n1,0,4,-3,-2,-3,-4
Cc1ccccc1NS(=O)(=O)c1ccc(OCC(=O)NCc2cccnc2)cc1,4,5,7,-1,5,33*
CCCc1nnc(NC(=O)C23CC4CC(CC(C4)C2)C3)s1,.,3,25*,4,.,.
O=C(N/N=C/c1cccc(O)c1)c1ccc(NC(=O)C2CCCCC2)cc1,.,-1,-15,-12,.,.
COc1cc(C2c3[nH]c4ccccc4c3CC3COC(=O)N32)cc(OC)c1O (centres undefined),.,12,2,4,.,.
O=C1N=C(N2CCN(c3cccc4ccccc34)CC2)S/C1=C/c1cccs1,-8,-1,-4,5,-2,-2
O=C(COc1ccccc1)Nc1nnc(S(=O)(=O)Nc2ccccc2)s1,2,2,7,11,2,27*
O=C(Nn1nnnc1Nc1ccccc1)C12CC3CC(CC(C3)C1)C2,-1,3,27*,4,-2,5
COc1ccc(NC(=O)CSc2ccc3nnc(-c4ccccn4)n3n2)cc1OC,3,-3,6,-11,1,-3
NS(=O)(=O)c1cc(C(=O)N2CCNC(=O)C2)ccc1Cl,-4,14,1,-2,-4,2
CCCCCSc1nnc(-c2cc(Br)ccc2N)c(=O)[nH]1,5,8,27*,11,-1,6
SMILES,PME-1 primary,PAFAH1B3 inh,PAFAH1B2 FP inh,PAFAH2 inh,Fam108B inh,pPAFAH FP inh
O=C(c1cccc(N2C(=O)C3C4C=CC(C4)C3C2=O)c1)N1CCN(c2ccccc2Cl)CC1 (centres undefined),4,10,3,2,1,5
CC(C)CN1CC(C)C(=O)NC1=S (centres undefined),.,8,8,2,.,.
CCc1ccc([C@@H]2CC=C(C(=O)O)[C@H](c3ccc(C(C)(C)C)cc3)N2S(=O)(=O)c2ccc(C)cc2)cc1,.,5,87*,9,.,18
CCN(CC)c1ccc(N=Cc2ccc(N(CC)CC)cc2O)cc1,-4,4,1,-1,4,29*
Cc1cccc(/C=C2/Sc3ccc(C(=O)NCCCN4CCOCC4)cc3NC2=O)c1,-4,-5,8,-14,-11,26*
COc1ccc(C)cc1NC(=O)COC(=O)c1c(C)nn(-c2ccccc2)c1C,-31,10,1,-2,.,3

# Bioassay records deposited in PubChem by The Scripps Research Institute Molecular Screening Center.
